Data: PubChem BioAssay
Active and inactive are the calls of the source. Unless noted, how the calls were made is not given here.

Tests used:
[1] = resazurin metabolic signal in HepG2 cells – cell-based, resazurin fluorescence, 24 h, PK04 Diversity Set, profiling panel (AID 1172); conditions: HepG2 viability, higher = more signal
[2] = budding yeast growth changes without added modifier – OD600, strain BY4716, 24 h, basal condition, primary screen (AID 1173); conditions: S. cerevisiae BY4716 growth, OD600, 24 h; higher = more signal, called active from +8 up or from −8 down
[3] = viability profiling in MM1S myeloma cells – cell-based, resazurin fluorescence, basal, 24 h, PK04 Diversity Set, profiling panel (AID 1174); conditions: higher = more signal, called active from +8 up or from −8 down;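 further: MM1S multiple myeloma cell line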
[4] = target: Dihydroorotate dehydrogenase (quinone), mitochondrial (Plasmodium falciparum (isolate 3D7)) (UniProt Q08210); assay: inhibition of P. falciparum DHODH – biochemical, C-terminal His tag, absorbance 600 nm, primary screen (AID 1175); conditions: PfDHODH enzyme, DCIP absorbance 600 nm; higher = more signal, called active from +8 up or from −8 down;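 further: recombinant parasite enzyme with a five histidine tag at its C terminus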
[5] = inhibition of PAO1 biofilm formation – strain PAO1, LB-PBS medium, absorbance 600 nm, primary screen (AID 1176); conditions: P. aeruginosa PAO1 growth/biofilm, A600, 12 h; higher = more signal
[6] = growth modulation of vineyard yeast isolate – strain RM11-1a, OD600, basal, 24 h, primary screen (AID 1177);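 further: cultures grown under basal conditions with no added stressor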; conditions: S. cerevisiae RM11-1a growth, OD600, 24 h; higher = more signal, called active from +8 up or from −8 down
[7] = growth of efflux-deficient E. coli DRC39 – strain DRC39, OD650, 24 h, E. coli filamentation inducers, primary screen (AID 1178);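 further: growth measured as culture turbidity by optical density at 650 nm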; conditions: E. coli DRC39 acrAB, higher = more signal, called active from +8 up or from −8 down
[8] = growth of efflux-deficient E. coli DRC39 – strain DRC39, OD650, 48 h, E. coli filamentation inducers, primary screen (AID 1179);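 further: screen aims at cell division blockers that make cells filament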; conditions: E. coli DRC39 delta-acrAB growth, higher = more signal, called active from +8 up or from −8 down
[9] = viability profiling in RPMI8226 myeloma cells – cell-based, resazurin fluorescence, basal, 24 h, PK04 Diversity Set, profiling panel (AID 1180); conditions: higher = more signal;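 further: RPMI8826 multiple myeloma cell line at 5000 cells per well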
[10] = target: E3 ubiquitin-protein ligase XIAP (Homo sapiens) (UniProt P98170); assay: small molecules binding XIAP protein – biophysical, small-molecule microarray, fluorescence 635 nm, primary screen (AID 1181); conditions: higher = more signal;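 further: score merges 667 nm emission and signal to noise over triplicate slides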
[11] = system: XIP peptide (Xip251-270) binding; assay: XIP fragment 251-270 binding compounds – biochemical, small-molecule microarray, fluorescence 635/667 nm, 0.1 µg/mL protein, primary screen (AID 1182); conditions: fluorescent protein binding, 635 nm, higher = more signal, called active from +8 up or from −8 down
XIP peptide (Xip251-270) = assay: compounds binding XIP fragment 251-270 – biochemical, small-molecule microarray, fluorescence 635/667 nm, 0.5 µg/mL protein, primary screen (AID 1183); conditions: fluorescence 635 nm, higher = more signal
[12] = blood-stage malaria parasite viability loss – strain 3D7, DAPI fluorescence, 100 nL, primary screen (AID 1184);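 further: parasites grown inside human red blood cells in medium with human serum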; conditions: P. falciparum 3D7 growth, 3 d, higher = more signal
[13] = target: Homeobox protein Hox-A13 (Mus musculus) (UniProt Q62424); assay: disruptors of Hoxa13 oligonucleotide interaction – biochemical, fluorescence polarization, labeled oligonucleotide, primary screen (AID 1185); conditions: Hoxa13:DNA binding, 15 min, higher = more signal, called active from +8 up or from −8 down
Chain of Homeobox protein Hox-A13 (Mus musculus) (Q62424 whole entry, looked up): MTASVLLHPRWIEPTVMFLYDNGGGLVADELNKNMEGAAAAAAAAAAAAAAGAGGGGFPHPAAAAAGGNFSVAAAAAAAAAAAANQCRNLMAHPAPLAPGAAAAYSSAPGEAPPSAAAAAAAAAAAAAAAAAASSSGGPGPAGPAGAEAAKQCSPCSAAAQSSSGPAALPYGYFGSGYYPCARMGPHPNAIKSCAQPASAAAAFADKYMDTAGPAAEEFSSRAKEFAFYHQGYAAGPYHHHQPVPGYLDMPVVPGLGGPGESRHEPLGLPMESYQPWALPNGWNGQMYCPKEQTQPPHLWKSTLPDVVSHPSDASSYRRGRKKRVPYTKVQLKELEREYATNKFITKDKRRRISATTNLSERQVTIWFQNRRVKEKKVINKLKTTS

Chain of Dihydroorotate dehydrogenase (quinone), mitochondrial (Plasmodium falciparum (isolate 3D7)) (Q08210 whole entry, looked up): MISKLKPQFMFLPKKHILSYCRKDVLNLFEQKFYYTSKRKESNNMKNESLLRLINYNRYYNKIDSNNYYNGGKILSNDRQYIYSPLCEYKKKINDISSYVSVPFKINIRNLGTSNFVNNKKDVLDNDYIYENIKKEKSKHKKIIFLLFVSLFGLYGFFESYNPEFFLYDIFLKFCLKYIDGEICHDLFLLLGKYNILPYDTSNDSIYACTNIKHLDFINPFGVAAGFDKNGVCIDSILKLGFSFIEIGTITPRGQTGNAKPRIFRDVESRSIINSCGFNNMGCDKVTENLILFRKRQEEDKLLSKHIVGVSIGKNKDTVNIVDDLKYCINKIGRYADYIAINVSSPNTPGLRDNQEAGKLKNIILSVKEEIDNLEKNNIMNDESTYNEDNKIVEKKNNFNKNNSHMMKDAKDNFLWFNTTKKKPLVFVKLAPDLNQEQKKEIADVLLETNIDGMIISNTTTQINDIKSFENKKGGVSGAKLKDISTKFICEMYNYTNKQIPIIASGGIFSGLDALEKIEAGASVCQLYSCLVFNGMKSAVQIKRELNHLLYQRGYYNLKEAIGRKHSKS
Chain of E3 ubiquitin-protein ligase XIAP (Homo sapiens) (P98170 whole entry, looked up, the tested form may be a part): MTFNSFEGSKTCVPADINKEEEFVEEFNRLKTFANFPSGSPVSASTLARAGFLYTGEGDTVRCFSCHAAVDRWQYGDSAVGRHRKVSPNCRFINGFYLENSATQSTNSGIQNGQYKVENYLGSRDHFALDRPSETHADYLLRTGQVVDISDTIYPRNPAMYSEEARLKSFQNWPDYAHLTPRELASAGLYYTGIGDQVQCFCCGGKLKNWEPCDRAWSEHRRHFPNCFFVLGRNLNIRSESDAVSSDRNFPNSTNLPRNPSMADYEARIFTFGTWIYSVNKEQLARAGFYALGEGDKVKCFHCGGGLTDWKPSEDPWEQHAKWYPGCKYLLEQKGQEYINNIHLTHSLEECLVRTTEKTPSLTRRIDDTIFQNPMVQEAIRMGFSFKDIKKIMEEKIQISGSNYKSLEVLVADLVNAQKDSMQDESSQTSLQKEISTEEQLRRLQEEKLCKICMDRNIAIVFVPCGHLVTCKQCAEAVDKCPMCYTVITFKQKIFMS

Compound: COc1ccc(O[C@H]2C=C[C@@H](c3ccccc3)O[C@@H]2CON=C(C)CCN2CCc3nc(-c4ccccc4)c(-c4ccccc4)cc3C2)cc1
- z-score [1]: 0.449
- z-score [2]: -0.606 (inactive)
- z-score [3]: -0.159 (inactive)
- composite z-score [4]: 0.503 (inactive)
- z-score [5]: 0.135 (inactive)
- z-score [6]: 1.21 (inactive)
- z-score [7]: -0.166 (inactive)
- z-score [8]: -1.89 (inactive)
- z-score [9]: 0.382
- composite z-score [10]: -0.0536
- composite z-score [11]: 0.276 (inactive)
- composite z-score (XIP peptide (Xip251-270)): 0.445
- z-score [12]: -0.553
- z-score [13]: -1.81 (inactive)

Compound: CON=C(C)CCC(=O)OC[C@H]1O[C@H](c2ccccc2)C=C[C@@H]1Oc1ccc(OC)cc1
- z-score [1]: 0.0444
- z-score [2]: 0.831 (inactive)
- z-score [3]: 0.289 (inactive)
- composite z-score [4]: -0.0389 (inactive)
- z-score [5]: 0.0981 (inactive)
- z-score [6]: 1.44 (inactive)
- z-score [7]: 0.732 (inactive)
- z-score [8]: -1.76 (inactive)
- z-score [9]: 0.268
- composite z-score [10]: 0.0619
- composite z-score [11]: 0.103 (inactive)
- composite z-score (XIP peptide (Xip251-270)): 0.19
- z-score [12]: -0.442
- z-score [13]: -4.5 (inactive)

Compound: O=C1CCCC=C1C(O)CCCCBr (centres undefined)
- z-score [1]: -1.4
- z-score [2]: -17.6 (active)
- z-score [3]: -8.08 (active)
- composite z-score [4]: -1.39 (inactive)
- z-score [5]: 1.43 (inactive)
- z-score [6]: -2.66 (inactive)
- z-score [7]: 0.48 (inactive)
- z-score [8]: 0.557 (inactive)
- z-score [9]: -4.3
- composite z-score [10]: -0.193
- composite z-score [11]: 0.26 (inactive)
- composite z-score (XIP peptide (Xip251-270)): -0.165
- z-score [12]: -1.76
- z-score [13]: -5.96 (inactive)

Compound: CCC(=O)[C@@]1(O)C(=O)N2C(=C3C(=O)OCC[C@@H]31)N(Cc1ccccc1)C(C)=C(C(=O)OC)[C@H]2c1ccccc1
- z-score [1]: -0.207
- z-score [2]: -0.235 (inactive)
- z-score [3]: 0.327 (inactive)
- composite z-score [4]: -1.41 (inactive)
- z-score [5]: 0.936 (inactive)
- z-score [6]: 0.273 (inactive)
- z-score [7]: 0.533 (inactive)
- z-score [8]: -0.247 (inactive)
- z-score [9]: -0.557
- composite z-score [10]: -0.175
- composite z-score [11]: -0.0955 (inactive)
- composite z-score (XIP peptide (Xip251-270)): 0.177
- z-score [12]: 0.663
- z-score [13]: -0.219 (inactive)

Compound: CO[C@H]1COC(=O)CCC[C@@H](C)[C@H](OC)COC(=O)[C@@H](C)NC(=O)CC=C[C@@H]1C
- z-score [1]: 0.0039
- z-score [2]: 0.315 (inactive)
- z-score [3]: 0.77 (inactive)
- composite z-score [4]: -2.33 (inactive)
- z-score [5]: -1.46 (inactive)
- z-score [6]: -1.07 (inactive)
- z-score [7]: -1 (inactive)
- z-score [8]: -0.345 (inactive)
- z-score [9]: 0.0228
- composite z-score [10]: -0.138
- composite z-score [11]: -0.157 (inactive)
- composite z-score (XIP peptide (Xip251-270)): -0.0673
- z-score [12]: -1.29
- z-score [13]: -1.94 (inactive)

Compound: COc1ccc(O[C@H]2C=C[C@@H](c3ccccc3)O[C@@H]2CON=C(C)CCC(=O)OC[C@H]2O[C@H](c3ccccc3)C=C[C@@H]2Oc2ccc(OC)cc2)cc1
- z-score [1]: 0.319
- z-score [2]: 0.917 (inactive)
- z-score [3]: 0.427 (inactive)
- composite z-score [4]: -0.497 (inactive)
- z-score [5]: -0.868 (inactive)
- z-score [6]: 1.26 (inactive)
- z-score [7]: 0.277 (inactive)
- z-score [8]: 0.434 (inactive)
- z-score [9]: 0.476
- composite z-score [10]: -0.195
- composite z-score [11]: 0.392 (inactive)
- composite z-score (XIP peptide (Xip251-270)): -0.0127
- z-score [12]: -1.61
- z-score [13]: -0.19 (inactive)

Compound: COC(=O)CC=C[C@@H](C)[C@@H](C=NOC(C)CN1CCCc2nc(C)c(C)cc21)OC (some centres undefined)
- z-score [1]: -0.412
- z-score [2]: 0.0692 (inactive)
- z-score [3]: 0.141 (inactive)
- composite z-score [4]: -0.781 (inactive)
- z-score [5]: -0.537 (inactive)
- z-score [6]: -0.151 (inactive)
- z-score [7]: -0.222 (inactive)
- z-score [8]: -0.0403 (inactive)
- z-score [9]: -1.26
- composite z-score [10]: 0.137
- composite z-score [11]: 0.327 (inactive)
- composite z-score (XIP peptide (Xip251-270)): 0.274
- z-score [12]: 0.004
- z-score [13]: -1.24 (inactive)

Compound: CC(=O)OC[C@H]1OC(ON=CC[C@@H]2C=C[C@H](OC(C)=O)[C@@H](COC(C)=O)O2)[C@H](OC(C)=O)[C@@H](OC(C)=O)[C@@H]1OC(C)=O (some centres undefined)
- z-score [1]: 0.186
- z-score [2]: 0.352 (inactive)
- z-score [3]: -0.919 (inactive)
- composite z-score [4]: -0.753 (inactive)
- z-score [5]: -0.0903 (inactive)
- z-score [6]: -0.618 (inactive)
- z-score [7]: 0.938 (inactive)
- z-score [8]: 0.583 (inactive)
- z-score [9]: 0.169
- composite z-score [10]: 0.0982
- composite z-score [11]: -0.476 (inactive)
- composite z-score (XIP peptide (Xip251-270)): 0.0849
- z-score [12]: 0.728
- z-score [13]: -2.22 (inactive)

Compound: CCOC(=O)[C@H](CC(C)C)NC(=O)CCC1CC(OC(=O)NCCc2ccc(F)cc2)CC2(CCCC(COC(=O)NCC(c3ccccc3)c3ccccc3)O2)O1 (some centres undefined)
- z-score [1]: 0.184
- z-score [2]: -0.227 (inactive)
- z-score [3]: -0.345 (inactive)
- composite z-score [4]: 0.0649 (inactive)
- z-score [5]: 0.013 (inactive)
- z-score [6]: 0.126 (inactive)
- z-score [7]: 0.113 (inactive)
- z-score [8]: -1.1 (inactive)
- z-score [9]: 0.465
- composite z-score [10]: -0.0994
- composite z-score [11]: 0.298 (inactive)
- composite z-score (XIP peptide (Xip251-270)): 0.836
- z-score [12]: -1.02
- z-score [13]: -6.92 (inactive)

Compound: COC(=O)[C@H](C)NC(=O)CCC1CC(OC(=O)NCc2ccc3c(c2)OCO3)CC2(CCCC(COC(=O)NCC3CCCCC3)O2)O1 (some centres undefined)
- z-score [1]: 0.635
- z-score [2]: 0.415 (inactive)
- z-score [3]: 0.138 (inactive)
- composite z-score [4]: 0.981 (inactive)
- z-score [5]: -0.388 (inactive)
- z-score [6]: 1.13 (inactive)
- z-score [7]: 0.49 (inactive)
- z-score [8]: 0.139 (inactive)
- z-score [9]: -0.119
- composite z-score [10]: 0.104
- composite z-score [11]: 0.655 (inactive)
- composite z-score (XIP peptide (Xip251-270)): 0.555
- z-score [12]: -1.87
- z-score [13]: -4.19 (inactive)

Compound: C#CCCCON=C1[C@H]2CCn3c(=O)n(-c4ccccc4)c(=O)n3[C@H]2[C@H](O)[C@@H]2O[C@H]12
- z-score [1]: -0.775
- z-score [2]: -1.34 (inactive)
- z-score [3]: -2.23 (inactive)
- composite z-score [4]: -1.16 (inactive)
- z-score [5]: 0.352 (inactive)
- z-score [6]: -1.93 (inactive)
- z-score [7]: -0.536 (inactive)
- z-score [8]: -0.231 (inactive)
- z-score [9]: -1.7
- composite z-score [10]: -0.147
- composite z-score [11]: 0.245 (inactive)
- composite z-score (XIP peptide (Xip251-270)): 0.193
- z-score [12]: -1.19
- z-score [13]: 0.241 (inactive)
